# Hits are enriched below; roughly 0.28% of the tested compounds scored in any of these assays.
# hcGAS lum: inhibitors of human cGAS; recombinant h-cGAS, ATP depletion, Kinase-Glo luminescence; inhibition, % at 12.5 µM; 290,000 compounds, 0.081% hits;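 note: 0% = vehicle reaction and 100% = reaction without DNA for no activity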
# Target sequence (Q8N884 whole entry, looked up): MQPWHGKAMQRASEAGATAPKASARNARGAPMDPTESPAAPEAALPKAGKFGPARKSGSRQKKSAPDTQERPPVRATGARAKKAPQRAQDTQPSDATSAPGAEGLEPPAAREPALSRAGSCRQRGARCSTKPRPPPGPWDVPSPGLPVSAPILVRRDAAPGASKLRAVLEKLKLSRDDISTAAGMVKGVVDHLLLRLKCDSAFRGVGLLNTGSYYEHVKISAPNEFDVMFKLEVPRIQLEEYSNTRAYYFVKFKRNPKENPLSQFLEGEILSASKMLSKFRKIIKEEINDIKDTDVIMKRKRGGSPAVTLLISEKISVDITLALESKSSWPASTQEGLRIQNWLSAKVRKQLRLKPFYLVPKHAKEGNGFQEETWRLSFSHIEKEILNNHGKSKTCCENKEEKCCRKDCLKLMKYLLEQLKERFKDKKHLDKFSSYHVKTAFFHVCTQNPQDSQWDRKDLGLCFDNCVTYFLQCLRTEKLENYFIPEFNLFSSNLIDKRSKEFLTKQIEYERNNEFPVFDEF
# mcGAS inh: blocks mouse cGAS activity. Q8C6L5. recombinant cGAS, Kinase-Glo ATP depletion luminescence. inhibition, % at 12.5 µM. 160,000 compounds, 0.15% hits. AID 1259399;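 note: 0% = negative control wells and 100% = reference inhibitor with no enzyme activity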
# NPYLR7 agonist: mosquito NPYLR7 agonism | AID 1259423 | 270,000 compounds, 0.15% hits | activation, % at 10 µM | HEK293T NPYLR7/Galpha15, GCaMP6s calcium fluorescence; in the data active = activation above about 40%;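 note: 0% = vehicle and 100% = reference agonist at the receptor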
# * hit, by the source's call; / = not tested or not shown; ! = not confirmed by another sample. Cut-off read from the data, not from the text of the source, unless noted: active = inhibition above about 40%; inactive = the rest.
SMILES,hcGAS lum,mcGAS inh,NPYLR7 agonist
O=C1NC(=S)SC1=Cc1cccc(C(F)(F)F)c1,30.8,82.1*,0.7
CCCN1C(=O)C(=Cc2ccc(OCC3CCCO3)cc2)SC1=S (stereo unspecified),-1.4,-7.1,7.7
CC(C)S(=O)(=O)Oc1ccc(CN(Cc2ccco2)C(=O)c2cccc(F)c2)cc1,44.8*,-3.9,10.0
COc1ccc(-c2coc3cc(O)ccc3c2=O)c(O)c1O,50.8*,68.0*,/
CCOc1ccc2nc(Nc3nc(C)c(C)c(C)n3)nc(C)c2c1,-3.6,-5.4,9.7
Cc1cc(C)nc(SCc2cc(=O)c(OC(=O)Cc3ccc(F)cc3)co2)n1,4.9,81.6*,-15.7
Cc1cccc(CC(=O)NCc2nnnn2C2CCCCC2)c1,-4.9,-6.2,22.8
O=c1c(-c2cc(O)c(O)c(O)c2)coc2cc(O)c(O)c(O)c12,70.7*,82.2*,/
COc1cc(C2CN(C(=O)CC(C)(C)C)CC2C(=O)NCC(C)C)cc(OC)c1OC (stereo unspecified),0.5,/,7.1
CC(=O)N1CCc2c(sc(NC(=O)C3=COCCO3)c2-c2nc3ccccc3s2)C1,-4.0,/,3.0
CCOC(=O)c1ccccc1-c1c2ccc(=N)cc-2oc2cc(N)ccc12,-2.4,-12.1,119.6*
CCOC(=O)c1c(NC(=O)C(OC(C)=O)c2ccccc2)c(-c2cccc(F)c2)cn1Cc1ccccc1 (stereo unspecified),-6.7,-5.8,3.6
CC(C)Cc1nc(-c2ccc(CN3CCN(C(=O)C4=NNC(=O)CC4)CC3)cc2)no1,-4.5,-8.1,10.8
O=C(O)CN1C(=O)/C(=C/c2c(F)cccc2Cl)SC1=S,-2.7,-1.3,-4.1
O=C1c2ccccc2C(=O)C1c1nccc2ccccc12,-5.0,/,0.1
CCOc1cccc(C(=O)N2CCC(n3cnc4ccc(F)cc43)CC2)c1,-4.5,-4.4,5.1
COc1ccc(CCN(C)c2cc(-c3ccccc3)nc(SCc3ccc(C(=O)NCc4ccncc4)o3)n2)cc1OC,-0.1,-1.3,8.6
COCCN1CC(CO)C2(CCN(C(=O)C3CC=CC3)CC2)C1 (stereo unspecified),44.8*,-7.5,/
CN(c1ccccc1)S(=O)(=O)c1cccc(NC(=O)CCl)c1,-2.6,55.2*,11.8
CN1C(=O)C(=Cc2ccc(O)cc2)SC1=S,4.2,/,17.5
CCOC(=O)CNC(=O)N(CCOC)CC(=O)N(CCc1c[nH]c2ccccc12)Cc1ccc(F)cc1,-10.8,-4.1,-5.5
COc1ccc(C)cc1NC(=O)c1c(C)cc(C)n1Cc1cccc(C)c1,-6.5,-4.5,29.5
NC(=O)c1cc(-c2ccccc2)sc1NC(=O)CCl,3.7,81.5*,-7.9
CNC(=O)CSc1cn(CC(=O)N2CCCCCC2)c2ccccc12,3.2,-2.8,-7.5
CC(C)(C)C(=O)CSc1nnc(-c2ccncc2)n1Cc1ccccc1,-0.7,-3.5,-4.5
SMILES,hcGAS lum,mcGAS inh,NPYLR7 agonist
C=CCCC(O)CNc1ccc(-n2nc(OCCOCC)nc2-c2ccccc2C)cc1 (stereo unspecified),52.1*,0.4,-1.2
O=C1CC(C(=O)NCc2ccco2)C2(CCCCC2)O1 (stereo unspecified),-9.5,/,0.9
CCN(CC)CCNC(=O)c1c(C)[nH]c(/C=C2/C(=O)Nc3ccc(F)cc32)c1C,9.7,/,60.4*
CCCCC(=O)Oc1ccccc1C(=O)O,-5.9,-5.3,/
COC(=O)c1cnc(/C=C/c2cc(C)c(O)c(C)c2)s1,-6.3,/,46.4*
CCC(=O)Oc1ccc2c(c1)O/C(=C\c1ccco1)C2=O,16.8,79.6*,-0.9
COCCCNCc1c(-c2ccc(F)cc2)noc1N1CCOCC1,-2.8,/,46.2*
Cc1cc(C(=O)O)ccc1-n1c(C)cc(C=C2SC(=O)N(C)C2=O)c1C,-1.8,-4.0,-2.1
N#CC1C(=N)OC2=C(C(=O)CCC2)C1c1ccccc1C(F)(F)F (stereo unspecified),-3.3,-4.6,0.8
Cc1ccc(NC2C=CS(=O)(=O)C2)cc1C (stereo unspecified),-2.9,-2.7,110.3*
CC(C)CN(Cc1cccn1Cc1ccccc1Cl)C(=O)CN(C(=O)c1cccs1)C(C)C,-11.5,-4.8,-4.5
O=c1[nH]c(=S)[nH]c2c1C(c1cccc([N+](=O)[O-])c1)c1c([nH]c(=S)[nH]c1=O)O2,30.5,55.2*,5.3
CC1=Nc2ccccc2C1=Cc1c(O)n(-c2ccccc2)c(=S)[nH]c1=O,-4.6,-3.1,-0.4
CN1C(=CC(=O)C(F)(F)F)Sc2ccccc21,-10.5,-6.3,2.8
CS(=O)(=O)NCC(=O)N1CCCC(COc2ccc(F)cc2)C1 (stereo unspecified),-5.5,-9.3,/
CCN(CC)C(=O)CSc1nc2c([nH]c3ccccc32)c(=O)n1-c1ccccc1OC,3.5,-1.0,1.0
CCc1nc(SCc2ncc(C(C)(C)C)o2)n[nH]1,-9.3,/,0.1
Cc1cc(C)nc(SCc2cc(=O)c(OC(=O)Cc3ccc(Cl)cc3)co2)n1,-1.4,31.1,-10.4
CCc1nn(C(C)C(=O)NC)c(=O)c2cc3occc3n12 (stereo unspecified),-5.2,-3.8,6.9
Cc1cc(C)nc(SCc2cc(=O)c(OC(=O)Cc3cccs3)co2)n1,8.0,7.2,-22.1
Fc1cc(F)cc(C2C=C(c3ccco3)Nc3ncnn32)c1 (stereo unspecified),7.6,/,77.9*
CCCNC(=O)Nc1ccc(Cl)c(C(=O)O)c1,-0.9,/,-0.4
Cc1ccc(CN(Cc2ccc(F)cc2)CC(O)Cc2ccccc2)c(C)c1 (stereo unspecified),-3.9,-5.0,30.0
C=CCn1c(-c2nonc2N)nc2ccccc21,-8.4,-2.8,-5.2
O=C1NC(=S)SC1=Cc1ccc(Cl)cc1,10.7,54.8*,-8.7
SMILES,hcGAS lum,mcGAS inh,NPYLR7 agonist
O=C1c2ccccc2-c2nc3nonc3nc21,1.4,53.2*,-0.2
CC1CN(C(=O)c2cc3ccsc3n2Cc2ccccc2F)CCN1S(C)(=O)=O (stereo unspecified),5.7,3.3,3.4
COc1ccc(-n2nnc3c(=O)[nH]cnc32)cc1OC,-3.9,/,-3.6
CCCC1=NN(C(C)=O)C(C(=O)N2CCC(N3CCCCC3)CC2)O1 (stereo unspecified),-8.5,/,16.9
CC(=O)N1CC(CO)C2(CCN(C(=O)C3CC=CC3)CC2)C1 (stereo unspecified),-8.8,-4.9,/
COc1ccc(C(=O)Nc2ccc(-n3nc(OC)nc3-c3ccc4c(c3)OCO4)cc2)c(OC)c1,-5.9,-4.8,14.1
Cc1nn(C)c(Cl)c1/C=C1/CCCc2c1nc1ccccc1c2C(=O)O,1.9,-8.5,56.8*
CCOCCn1cc(C2CCN(S(=O)(=O)c3cc(Cl)ccc3OC)CC2)c2ccccc21,-2.1,-6.8,25.0
CCN(CC)CCCC(C)Nc1c2ccc(Cl)cc2nc2ccc(OC)cc12 (stereo unspecified),64.2*!,29.3,66.7*
COc1cc(C=NNC(=O)c2ccccc2O)cc(Br)c1O,0.2,/,0.1
C[n+]1c2cc(N)ccc2cc2ccc(N)cc21,67.8*,/,119.9*
CC(C)N1C(=O)C(=Cc2ccc(O)cc2)SC1=S,-8.1,-8.3,5.1
CCn1ncnc1CN1CCN2CCN(C)C(=O)C2C1 (stereo unspecified),-7.1,/,6.4
